# Laboratory results: PubChem BioAssay
# Test: viability profiling in RPMI8226 myeloma cells – cell-based, resazurin fluorescence, basal, 24 h, PK04 Diversity Set, profiling panel (AID 1180);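 also: RPMI8826 multiple myeloma cell line at 5000 cells per well; test concentration not given here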
# Conditions: higher = more signal
row,Structure (SMILES),z-score
1,COC(=O)[C@@]1(Cc2ccc(F)cc2)[C@H]2c3cc(C(=O)N(C)C)n(CCc4ccc(O)c(O)c4)c3C[C@H]2CN1C(=O)c1ccccc1,-0.834
2,CCOC(=O)C1=CC[C@@H](c2ccc(OC)cc2)N(S(=O)(=O)c2ccc(C)cc2)[C@H]1c1ccc(C)cc1,-0.652
3,[N-]=[N+]=NCc1ccccc1[C@@H]1OC(c2ccc(OCCCO)cc2)=N[C@]1(Cc1ccccc1N=[N+]=[N-])C(=O)O,-0.0845
4,COC(=O)[C@@]1(Cc2ccccc2)[C@H]2c3cc(C(=O)N(C)C)n(CCSC(=N)N)c3C[C@H]2CN1C(=O)c1ccccc1,-0.374
5,Cc1ccc(S[C@]2(C(=O)NC(C)C)CC(=O)N(C3CCCCC3)[C@@H]2c2ccc(CO)cc2I)cc1,-2.01
6,COC(=O)C(CC#Cc1ccc2c(c1)[C@]1(C(=O)N2)[C@H](C(=O)N2CCc3cc(OC)c(OC)cc3C2)[C@H]2C(=O)O[C@H](c3ccccc3)[C@H](c3ccccc3)N2[C@@H]1c1ccccc1OCCO)C(=O)OC,-0.705
7,C=CC[C@@]12N=C(c3ccc(OCCCO)cc3)O[C@@H]1c1ccccc1N(CCC)C2=O,-0.473
8,CCC(CC)C(O)C1C=CC2C(=O)N(c3ccccc3)C(=O)C2N1Nc1ccccc1F (stereo unspecified),0.181
9,C=C(COC)/C(=C/C[C@H](OC(C)=O)c1ccccc1OCCO)c1cc(C(=O)OC)ccc1OC,-0.776
10,CN(C)CCCC[C@@H]1NC(=O)[C@@H]2C[C@H](C(=O)NCCCCCN)[C@H](c3cccc(OCCO)c3)N2C1=O,0.819
11,COC(=O)C[C@H]1O[C@@]2(C[C@@H]1[Si](C)(C)C)C(=O)N(C)c1ccccc12,0.904
